PubChem BioAssay (EPA / NIEHS)
“And” between values parts separate entries of the source, which are not always exact repeats. Identical values can stand only once. Inconclusive results are not listed. The source holds several records for some structures; these can differ, active in one and inactive in another. The source made the active and inactive calls. How the source made its calls: active means hit-call score of the fitted dose curve at least 0.9, where 1 is the maximum; inconclusive means response in the unintended direction; inactive means score below 0.9.

Legend:
[1] = tested on: guinea pig Leukotriene B4 Receptor (LTB4), gene 100379538; test: NVS_GPCR_gLTB4: NovaScreen (NVS) G Protein-Coupled Receptor Assay for guinea pig Leukotriene B4 Receptor (LTB4) (AID 2283247)
Outline: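 Radioligand displacement on guinea pig spleen membranes, filter-based scintillation counting 2 h after dosing. Primary duplicate single point at 25 uM; hits over threshold (e.g. 30% inhibition) run in concentration-response up to 50 uM, DMSO baseline.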

[2] = molecular target: human Adrenergic, Beta 3 Receptor (Adrb3), ADRB3 (gene 155) (UniProt P13945); test: NVS_GPCR_hAdrb3: NovaScreen (NVS) G Protein-Coupled Receptor Assay for human Adrenergic, Beta 3 Receptor (Adrb3) (AID 2283262)
Outline: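 Membranes from SK-N-MC cells pretreated with isoproterenol and 8-bromo-cAMP were used in a radioligand competitive displacement binding assay. Binding was read by filter-based scintillation counting 1 hour after dosing. Primary screening was in duplicate at 25 uM, with concentration series in follow-up.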

[3] = molecular target: guinea pig Leukotriene D4 Receptor (LTD4), CYSLTR1 (gene 100135514) (UniProt Q2NNR5); test: NVS_GPCR_gLTD4: NovaScreen (NVS) G Protein-Coupled Receptor Assay for guinea pig Leukotriene D4 Receptor (LTD4) (AID 2283248)
Outline: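 Radioligand displacement on guinea pig lung membranes, 1 h incubation, filtration and scintillation counting; DMSO as negative control. Duplicate 25 uM primary screen, then singleton concentration-response up to 50 uM.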

[4] = tested on: guinea pig Muscarinic, Peripheral (Mperiperal) Receptor, Non-selective Binding, gene 100379235; test: NVS_GPCR_gMPeripheral_NonSelective: NovaScreen (NVS) G Protein-Coupled Receptor Assay for guinea pig Muscarinic, Peripheral (Mperiperal) Receptor, Non-selective Binding (AID 2283250)
Outline: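 Guinea pig bladder membranes, radioligand binding read 1 h after dosing by filter scintillation counting; loss of signal vs DMSO. Primary duplicate screen at 25 uM, then concentration-response up to 50 uM.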

[5] = molecular target: human Serotonin, 5-Hydroxytryptamine Receptor 5A (5HT5A), HTR5A (gene 3361) (UniProt P47898); test: NVS_GPCR_h5HT5A: NovaScreen (NVS) G Protein-Coupled Receptor Assay for human Serotonin, 5-Hydroxytryptamine Receptor 5A (5HT5A) (AID 2283251)
Outline: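 Cell-free radioligand displacement binding on HEK293-derived membrane protein, 1 h incubation, filter-based scintillation counting. Primary screen in duplicate at 25 uM, actives followed in concentration series; loss of signal fitted versus DMSO.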

[6] = molecular target: human Adenosine A2a Receptor (AdoRA2a), ADORA2A (gene 135) (UniProt P29274); test: NVS_GPCR_hAdoRA2a: NovaScreen (NVS) G Protein-Coupled Receptor Assay for human Adenosine A2a Receptor (AdoRA2a) (AID 2283256)
Outline: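 Radioligand displacement on HEK293-derived membrane protein, cell-free; filter-based scintillation counting 1.5 hours after dosing, loss of signal vs DMSO. Single-point duplicate screen at 25 uM, actives retested in concentration series.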

[7] = molecular target: human Adrenergic, Alpha 2c Receptor (Adra2C), ADRA2C (gene 152) (UniProt P18825); test: NVS_GPCR_hAdra2C: NovaScreen (NVS) G Protein-Coupled Receptor Assay for human Adrenergic, Alpha 2c Receptor (Adra2C) (AID 2283259)
Outline: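 Radioligand binding on Sf9-expressed receptor membranes, 1 h after chemical dosing, filter-based scintillation read-out. Loss of binding fitted positively versus DMSO; primary duplicate screen at 25 uM, actives retested in concentration series.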

[8] = molecular target: Type-1 angiotensin II receptor (Homo sapiens) (UniProt P30556); test: NVS_GPCR_hAT1: NovaScreen (NVS) G Protein-Coupled Receptor Assay for human Angiotensin II receptor type 1 (AT1) (AID 2283263)
Outline: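 Membranes from KAN-TS cells; radioligand competitive displacement, 3 h, filtration and scintillation counting. Single-point duplicate screen at 25 uM, then concentration-response up to 50 uM for hits; loss of signal fitted versus DMSO.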

[9] = molecular target: human Dopamine Receptor D2 (DRD2), DRD2 (gene 1813) (UniProt P14416); test: NVS_GPCR_hDRD2s: NovaScreen (NVS) G Protein-Coupled Receptor Assay for human Dopamine Receptor D2 (DRD2) (AID 2283266)
Outline: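 Radioligand displacement used human DRD2 membranes extracted from CHO cells and was read by filter-based scintillation counting after 1.5 hours. Primary screening was in duplicate at 25 uM. Loss of signal versus DMSO was fitted, with concentration series in follow-up.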

[10] = molecular target: guinea pig Opioid, Kappa 1 Receptor (OpiateK), OPRK1 (gene 100135587) (UniProt P41144); test: NVS_GPCR_gOpiateK: NovaScreen (NVS) G Protein-Coupled Receptor Assay for guinea pig Opioid, Kappa 1 Receptor (OpiateK) (AID 2283252);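 further: radioligand displacement from kappa opioid receptor in guinea pig cerebellar membranes; active means reduced radioligand binding relative to DMSO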
Outline: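 Guinea pig cerebellar membranes were incubated with a radioligand for 2 h after compound addition; bound radioactivity was read by filter-based scintillation counting. Loss of specific binding relative to DMSO baseline defined activity; primary screen at 25 uM in duplicate.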

[11] = molecular target: human Serotonin, 5-Hydroxytryptamine Receptor 6 (5HT6), HTR6 (gene 3362) (UniProt P50406); test: NVS_GPCR_h5HT6: NovaScreen (NVS) G Protein-Coupled Receptor Assay for human Serotonin, 5-Hydroxytryptamine Receptor 6 (5HT6) (AID 2283253)
Outline: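 Radioligand binding to 5HT6 in HEK293-derived membranes, cell-free, 1 h after dosing; bound ligand measured by filter-based scintillation counting. Primary screen in duplicate at 25 uM; actives retested in concentration series.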

[12] = molecular target: human Serotonin, 5-Hydroxytryptamine Receptor 7 (5HT7), HTR7 (gene 3363) (UniProt P34969); test: NVS_GPCR_h5HT7: NovaScreen (NVS) G Protein-Coupled Receptor Assay for human Serotonin, 5-Hydroxytryptamine Receptor 7 (5HT7) (AID 2283255);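 further: hits reduce specific radioligand binding relative to DMSO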
Outline: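 Radioligand displacement on membranes from CHO cells expressing human 5HT7, 1 h incubation, filter-based scintillation counting. Primary screen used a single 25 uM concentration in duplicate; actives were followed up in concentration series.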

[13] = molecular target: human Adrenergic, Beta 1 Receptor (Adrb1), ADRB1 (gene 153) (UniProt P08588); test: NVS_GPCR_hAdrb1: NovaScreen (NVS) G Protein-Coupled Receptor Assay for human Adrenergic, Beta 1 Receptor (Adrb1) (AID 2283258)
Outline: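 Cell-free radioligand displacement on receptor from human neuroepithelioma cells; 2 h after dosing, filter-based scintillation counting. Primary screen in duplicate at 25 uM, actives retested in concentration series; loss of signal vs DMSO baseline.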

[14] = molecular target: human Dopamine Receptor D4.4 (DRD4.4), DRD4 (gene 1815) (UniProt P21917); test: NVS_GPCR_hDRD4.4: NovaScreen (NVS) G Protein-Coupled Receptor Assay for human Dopamine Receptor D4.4 (DRD4.4) (AID 2283264)
Outline: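 Radioligand displacement on human DRD4.4 from CHO-derived membranes, 1 hour incubation, bound counts read by filtration and scintillation. Primary screen in duplicate at 25 uM; actives followed up in concentration series.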

[15] = molecular target: human Endothelin Receptor Type A (ETA), EDNRA (gene 1909) (UniProt P25101); test: NVS_GPCR_hETA: NovaScreen (NVS) G Protein-Coupled Receptor Assay for human Endothelin Receptor Type A (ETA) (AID 2283265)
Outline: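 Cell-free radioligand displacement using SH-SY5Y-derived protein, 3 h incubation, filter-based scintillation counting. Primary screen in duplicate at 25 uM; actives then run in concentration-response up to 50 uM; loss of binding fitted versus DMSO.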

[16] = tested on: rat Monoamine Oxidase, MAO-A, Central (MAOAC), gene 29253; test: NVS_ENZ_rMAOAC: NovaScreen (NVS) Enzymatic Assay for rat Monoamine Oxidase, MAO-A, Central (MAOAC) (AID 2283243);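 further: potency refers to inhibition seen as signal drop below DMSO baseline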
Outline: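 Steps: rat brain protein extract dosed with test chemical (25 uM, duplicate, primary); incubated 1.5 h; radiolabelled product separated from substrate and counted. Signal loss versus DMSO scored as inhibition.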

[17] = molecular target: human Adrenergic, Alpha 2A Receptor (Adra2A), ADRA2A (gene 150) (UniProt P08913); test: NVS_GPCR_hAdra2A: NovaScreen (NVS) G Protein-Coupled Receptor Assay for human Adrenergic, Alpha 2A Receptor (Adra2A) (AID 2283257)
Outline: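 Radioligand filter-binding was run on HT29-derived membranes, cell-free, read by scintillation counting 1 h after dosing. Primary screening was in duplicate at 25 uM, with concentration series in follow-up. Loss of signal versus DMSO indicates displacement.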

Sequence of human Serotonin, 5-Hydroxytryptamine Receptor 6 (5HT6), HTR6 (gene 3362) (P50406 whole entry, looked up): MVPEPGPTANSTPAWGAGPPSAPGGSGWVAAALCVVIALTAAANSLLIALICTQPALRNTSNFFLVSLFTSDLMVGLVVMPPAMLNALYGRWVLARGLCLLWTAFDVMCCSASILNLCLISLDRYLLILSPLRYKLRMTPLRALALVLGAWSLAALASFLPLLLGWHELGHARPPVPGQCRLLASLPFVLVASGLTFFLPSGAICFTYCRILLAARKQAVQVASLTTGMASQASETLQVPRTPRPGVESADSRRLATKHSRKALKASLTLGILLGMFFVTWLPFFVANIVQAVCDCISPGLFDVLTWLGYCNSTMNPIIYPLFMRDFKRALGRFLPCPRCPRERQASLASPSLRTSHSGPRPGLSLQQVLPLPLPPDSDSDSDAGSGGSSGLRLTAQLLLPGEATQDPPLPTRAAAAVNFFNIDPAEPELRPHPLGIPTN
Sequence of human Dopamine Receptor D4.4 (DRD4.4), DRD4 (gene 1815) (P21917 whole entry, looked up): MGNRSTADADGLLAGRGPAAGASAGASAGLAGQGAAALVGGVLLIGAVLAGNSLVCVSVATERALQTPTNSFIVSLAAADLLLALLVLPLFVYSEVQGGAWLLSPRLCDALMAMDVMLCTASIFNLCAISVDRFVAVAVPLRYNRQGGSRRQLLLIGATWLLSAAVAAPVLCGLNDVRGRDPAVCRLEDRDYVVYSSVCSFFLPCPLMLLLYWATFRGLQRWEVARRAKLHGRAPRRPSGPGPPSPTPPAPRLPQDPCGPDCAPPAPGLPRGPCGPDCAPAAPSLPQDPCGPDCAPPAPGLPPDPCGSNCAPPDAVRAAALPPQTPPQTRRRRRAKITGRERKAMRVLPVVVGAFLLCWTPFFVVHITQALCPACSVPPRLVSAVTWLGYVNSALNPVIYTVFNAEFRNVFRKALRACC
Sequence of human Serotonin, 5-Hydroxytryptamine Receptor 5A (5HT5A), HTR5A (gene 3361) (P47898 whole entry, looked up): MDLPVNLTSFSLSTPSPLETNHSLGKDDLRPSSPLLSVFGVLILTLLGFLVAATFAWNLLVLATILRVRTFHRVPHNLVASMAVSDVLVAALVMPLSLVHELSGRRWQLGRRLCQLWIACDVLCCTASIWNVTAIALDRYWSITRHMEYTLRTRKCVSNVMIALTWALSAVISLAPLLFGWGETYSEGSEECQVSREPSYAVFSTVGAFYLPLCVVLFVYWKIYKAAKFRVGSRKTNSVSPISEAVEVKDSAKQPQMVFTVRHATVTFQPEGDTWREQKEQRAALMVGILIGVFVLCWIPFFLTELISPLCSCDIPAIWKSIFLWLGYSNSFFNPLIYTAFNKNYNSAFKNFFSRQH
Sequence of human Adenosine A2a Receptor (AdoRA2a), ADORA2A (gene 135) (P29274 whole entry, looked up): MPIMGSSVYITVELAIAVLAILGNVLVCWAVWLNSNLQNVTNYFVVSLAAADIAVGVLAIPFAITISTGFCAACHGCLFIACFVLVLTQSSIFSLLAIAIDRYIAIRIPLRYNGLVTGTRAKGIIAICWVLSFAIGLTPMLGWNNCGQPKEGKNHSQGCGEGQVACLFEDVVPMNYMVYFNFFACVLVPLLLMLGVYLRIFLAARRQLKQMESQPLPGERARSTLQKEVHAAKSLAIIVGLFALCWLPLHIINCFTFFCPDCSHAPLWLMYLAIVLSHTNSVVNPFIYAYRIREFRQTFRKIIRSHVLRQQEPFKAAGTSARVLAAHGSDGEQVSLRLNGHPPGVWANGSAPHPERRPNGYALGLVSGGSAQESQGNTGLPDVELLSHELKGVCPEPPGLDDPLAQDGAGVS
Sequence of Type-1 angiotensin II receptor (Homo sapiens) (P30556 whole entry, looked up): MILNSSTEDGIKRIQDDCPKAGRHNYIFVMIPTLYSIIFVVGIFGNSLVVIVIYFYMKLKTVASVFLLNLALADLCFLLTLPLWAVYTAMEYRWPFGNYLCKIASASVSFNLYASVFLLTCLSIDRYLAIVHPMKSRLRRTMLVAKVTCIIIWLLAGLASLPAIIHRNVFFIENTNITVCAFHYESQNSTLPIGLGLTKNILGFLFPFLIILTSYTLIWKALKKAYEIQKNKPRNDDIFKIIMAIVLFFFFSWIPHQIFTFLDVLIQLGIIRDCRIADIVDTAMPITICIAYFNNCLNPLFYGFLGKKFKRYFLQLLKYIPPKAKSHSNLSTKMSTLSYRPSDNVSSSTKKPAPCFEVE
Sequence of guinea pig Leukotriene D4 Receptor (LTD4), CYSLTR1 (gene 100135514) (Q2NNR5 whole entry, looked up): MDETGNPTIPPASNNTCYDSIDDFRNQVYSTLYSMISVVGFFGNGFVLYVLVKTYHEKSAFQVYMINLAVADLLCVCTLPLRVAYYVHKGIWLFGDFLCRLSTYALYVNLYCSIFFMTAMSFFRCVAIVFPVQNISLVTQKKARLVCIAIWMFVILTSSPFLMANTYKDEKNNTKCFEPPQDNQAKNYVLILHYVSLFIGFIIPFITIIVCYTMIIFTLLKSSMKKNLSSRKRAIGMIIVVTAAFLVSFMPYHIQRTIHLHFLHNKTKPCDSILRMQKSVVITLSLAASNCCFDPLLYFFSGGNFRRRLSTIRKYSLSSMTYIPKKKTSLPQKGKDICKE
Sequence of human Serotonin, 5-Hydroxytryptamine Receptor 7 (5HT7), HTR7 (gene 3363) (P34969 whole entry, looked up): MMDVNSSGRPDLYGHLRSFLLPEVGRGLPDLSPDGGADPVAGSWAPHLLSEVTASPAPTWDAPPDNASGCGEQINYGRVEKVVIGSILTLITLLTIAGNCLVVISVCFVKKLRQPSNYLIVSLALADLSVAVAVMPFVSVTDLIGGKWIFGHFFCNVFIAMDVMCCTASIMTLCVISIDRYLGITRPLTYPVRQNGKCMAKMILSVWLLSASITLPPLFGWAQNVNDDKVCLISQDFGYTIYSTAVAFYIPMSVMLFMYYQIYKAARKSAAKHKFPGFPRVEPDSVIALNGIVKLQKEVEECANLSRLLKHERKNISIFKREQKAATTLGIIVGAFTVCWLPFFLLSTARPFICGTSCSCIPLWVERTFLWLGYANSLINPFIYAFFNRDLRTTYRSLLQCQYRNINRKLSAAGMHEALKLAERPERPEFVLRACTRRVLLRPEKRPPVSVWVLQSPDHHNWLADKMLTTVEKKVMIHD
Sequence of human Adrenergic, Beta 1 Receptor (Adrb1), ADRB1 (gene 153) (P08588 whole entry, looked up): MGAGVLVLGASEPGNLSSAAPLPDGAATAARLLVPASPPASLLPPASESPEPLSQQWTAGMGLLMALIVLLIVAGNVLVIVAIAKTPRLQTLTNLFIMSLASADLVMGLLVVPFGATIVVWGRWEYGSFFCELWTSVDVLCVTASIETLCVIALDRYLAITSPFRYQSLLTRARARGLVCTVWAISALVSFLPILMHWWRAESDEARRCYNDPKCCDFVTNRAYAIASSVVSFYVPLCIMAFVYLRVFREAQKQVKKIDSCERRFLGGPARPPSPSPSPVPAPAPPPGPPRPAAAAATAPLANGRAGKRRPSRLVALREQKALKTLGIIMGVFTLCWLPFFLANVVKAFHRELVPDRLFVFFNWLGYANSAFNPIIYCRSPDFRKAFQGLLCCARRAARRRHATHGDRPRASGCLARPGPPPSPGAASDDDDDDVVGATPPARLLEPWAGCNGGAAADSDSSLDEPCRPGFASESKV
Sequence of human Dopamine Receptor D2 (DRD2), DRD2 (gene 1813) (P14416 whole entry, looked up): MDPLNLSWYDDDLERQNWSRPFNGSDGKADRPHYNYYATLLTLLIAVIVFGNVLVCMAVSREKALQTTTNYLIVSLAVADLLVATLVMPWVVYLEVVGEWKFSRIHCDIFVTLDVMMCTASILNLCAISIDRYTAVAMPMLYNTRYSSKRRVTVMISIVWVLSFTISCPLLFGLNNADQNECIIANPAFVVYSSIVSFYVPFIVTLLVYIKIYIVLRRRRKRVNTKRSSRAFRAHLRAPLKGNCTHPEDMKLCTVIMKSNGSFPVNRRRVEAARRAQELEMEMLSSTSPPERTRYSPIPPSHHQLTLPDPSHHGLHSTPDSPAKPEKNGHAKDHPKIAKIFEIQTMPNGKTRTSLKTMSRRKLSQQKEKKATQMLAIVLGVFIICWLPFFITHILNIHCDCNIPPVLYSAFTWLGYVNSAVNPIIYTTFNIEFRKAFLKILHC
Sequence of guinea pig Opioid, Kappa 1 Receptor (OpiateK), OPRK1 (gene 100135587) (P41144 whole entry, looked up): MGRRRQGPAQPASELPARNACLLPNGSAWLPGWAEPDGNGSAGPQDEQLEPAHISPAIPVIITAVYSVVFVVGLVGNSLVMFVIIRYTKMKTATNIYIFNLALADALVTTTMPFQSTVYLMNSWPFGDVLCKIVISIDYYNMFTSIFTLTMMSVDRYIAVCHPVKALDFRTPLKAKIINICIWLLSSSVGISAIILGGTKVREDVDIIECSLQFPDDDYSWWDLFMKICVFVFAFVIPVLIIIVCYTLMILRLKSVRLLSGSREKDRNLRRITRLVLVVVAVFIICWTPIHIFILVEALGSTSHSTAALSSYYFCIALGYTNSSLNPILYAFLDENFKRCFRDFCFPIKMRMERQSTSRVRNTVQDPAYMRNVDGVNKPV
Sequence of human Adrenergic, Alpha 2c Receptor (Adra2C), ADRA2C (gene 152) (P18825 whole entry, looked up): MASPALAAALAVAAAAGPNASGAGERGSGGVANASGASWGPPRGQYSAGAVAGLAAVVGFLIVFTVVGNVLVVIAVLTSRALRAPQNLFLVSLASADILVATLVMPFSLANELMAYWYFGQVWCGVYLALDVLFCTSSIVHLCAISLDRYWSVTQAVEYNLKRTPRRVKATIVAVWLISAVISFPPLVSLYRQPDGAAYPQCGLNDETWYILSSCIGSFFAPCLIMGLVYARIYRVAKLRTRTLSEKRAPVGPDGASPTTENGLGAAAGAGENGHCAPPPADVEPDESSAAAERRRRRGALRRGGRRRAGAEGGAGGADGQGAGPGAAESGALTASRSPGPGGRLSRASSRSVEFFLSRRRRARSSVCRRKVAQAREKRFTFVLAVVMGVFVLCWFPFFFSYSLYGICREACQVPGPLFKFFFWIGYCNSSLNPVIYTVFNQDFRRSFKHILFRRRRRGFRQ

COP(=S)(OC)Oc1ccc([N+](=O)[O-])cc1
AC50 [1]: 10.5 µM (active)
AC50 [2]: 12.5 µM (active)

O=C(O)C(F)(F)C(F)(F)C(F)(F)C(F)(F)C(F)(F)C(F)(F)C(F)(F)F
AC50 [1]: 18.5 µM (active)
outcome [3]: inactive
outcome [4]: inactive
outcome [5]: inactive
AC50 [6]: 11 µM (active)
outcome [7]: inactive
outcome [8]: inactive
outcome [9]: inactive

CCOCN(C(=O)CCl)c1c(C)cccc1CC
outcome [10]: inactive
outcome [11]: inactive
outcome [8]: inactive

O=S(=O)(O)C(F)(F)C(F)(F)C(F)(F)C(F)(F)C(F)(F)C(F)(F)C(F)(F)C(F)(F)F
AC50 [1]: 13.1 µM (active) [middle of 4 runs]
outcome [1]: inactive
AC50 [3]: 24 µM (active) [middle of 4 runs]
outcome [3]: inactive
AC50 [5]: 35.1 µM (active) and 11.6 µM (active) and 33.8 µM (active)
outcome [5]: inactive
AC50 [11]: 32.7 µM (active) and 42.8 µM (active)
AC50 [12]: 6.51 µM (active) and 25 µM (active) and 24 µM (active)
AC50 [6]: 6.28 µM (active) [middle of 5 runs]
AC50 [13]: 37 µM (active) and 31.2 µM (active) and 29.9 µM (active)
AC50 [8]: 49.6 µM (active)
outcome [8]: inactive
AC50 [14]: 25 µM (active) and 16.3 µM (active) and 24 µM (active)
outcome [14]: inactive
outcome [15]: inactive
AC50 [9]: 7.24 µM (active)

C#CCN1C(=O)COc2cc(F)c(N3C(=O)C4=C(CCCC4)C3=O)cc21
AC50 [16]: 6.93 µM (active)

CC1(C)C(C=C(Cl)Cl)C1C(=O)OC(C#N)c1ccc(F)c(Oc2ccccc2)c1 (stereo not given)
outcome [12]: inactive

CCc1ccc(C(=O)NN(C(=O)c2cc(C)cc(C)c2)C(C)(C)C)cc1
outcome [4]: inactive

[2H]C1([2H])[n+]2ccccc2-c2cccc[n+]2C1([2H])[2H]
outcome [4]: inactive

CCN(CC)C(=O)SCc1ccc(Cl)cc1
outcome [5]: inactive

CCCN(CCOc1c(Cl)cc(Cl)cc1Cl)C(=O)n1ccnc1
AC50 [16]: 8.15 µM (active)
outcome [5]: inactive
outcome [10]: inactive
AC50 [12]: 13.3 µM (active)
AC50 [7]: 4.96 µM (active)

CC(C)(C)C(O)/C(=C\c1ccc(Cl)cc1Cl)n1cncn1 (stereo not given)
outcome [5]: inactive
outcome [11]: inactive

CCCN(CCC)c1c([N+](=O)[O-])cc(C(F)(F)F)cc1[N+](=O)[O-]
AC50 [5]: 6.21 µM (active)
outcome [17]: inactive

CNC(=O)Oc1cccc(N=CN(C)C)c1
outcome [16]: inactive
outcome [14]: inactive
